Screening results as filed in PubChem BioAssay.
PI5P4Ka inh = inhibitors of human PI5P4K alpha. AID 652105. P48426. max response, %. PI5P4Kalpha enzyme, ADP-Glo luminescence, 60 min; stronger effect = lower value. 330,000 compounds, 1.2% hits; active = max response of -50% or lower; inconclusive = between -30% and -50%; inactive = -30% or higher; also: value at the top dose of about 77 µM
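Human PI5P4Kalpha with substrate in 0.038 M HEPES pH 7.4, 0.28 mM EGTA, 0.1% CHAPS, 5% DMSO; reaction started with 5 microM ATP (final), 60 min at room temperature. ADP formed read by ADP-Glo luminescence.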
BAZ2B block = blocks human BAZ2B. Q9UIF8. AlphaScreen BAZ2B-H3K14Ac peptide displacement. Potency, µM (highest dose often 114 µM), hits mostly inhibitors. 360,000 compounds, 4.4% hits. AID 504333; also: nearly all actives have a fitted effect of over 60% in size
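BAZ2B 50 nM plus b-H3(5-23)K14Ac 50 nM, PBS pH 7.4/0.01% Tween-20, 30 min RT; compound added (max 110 uM), 30 min RT; streptavidin donor/Ni-chelate acceptor beads 10 ug/mL final, 20 min dark; AlphaScreen read.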
HP1b binding inh = inhibitors of HP1-beta chromodomain binding to methylated histone tails; 390,000 compounds, 0.56% hits; AlphaScreen HP1-beta / biotin-H3K9me3 peptide binding; Potency, µM (titrated, usually from 114 µM), most hits filed as inhibitors; P83916; AID 540317; also: nearly all actives have a fitted effect of over 70% in size
Target sequence (P83916 whole entry, looked up): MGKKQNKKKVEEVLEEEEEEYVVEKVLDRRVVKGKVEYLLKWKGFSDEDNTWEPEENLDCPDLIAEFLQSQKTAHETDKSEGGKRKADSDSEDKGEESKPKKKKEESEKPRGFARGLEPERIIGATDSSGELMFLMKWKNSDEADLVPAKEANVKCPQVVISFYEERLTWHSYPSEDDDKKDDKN
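HP1-beta protein (50 nM final) preincubated 30 min at room temperature with biotinylated H3(1-18)K9me3 peptide (50 nM) in PBS pH 7.4, 0.01% Tween-20, then compound added for 30 min. AlphaScreen streptavidin donor/nickel chelate acceptor beads (10 ug/mL final), 30 min dark, luminescence read.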
JMJD2A Tudor inh = JMJD2A Tudor domain (human) inhibition; O75164; AlphaScreen JMJD2A-Tudor / H3K4me3 peptide binding; Potency, µM (doses to about 114 µM), actives largely listed as inhibitors; 390,000 compounds, 4.4% hits; AID 504339; also: nearly all actives have a fitted effect of over 50% in size
G9a block = blocks human histone lysine methyltransferase G9a | Q96KQ7 | G9a H3K9 monomethylation, AlphaScreen, 2 h | Potency, µM (series often up to 102 µM), hits mostly inhibitors | 350,000 compounds, 8.8% hits | AID 504332; also: nearly all actives have a fitted effect of over 75% in size
Target sequence (Q96KQ7 913-1193 limits assumed): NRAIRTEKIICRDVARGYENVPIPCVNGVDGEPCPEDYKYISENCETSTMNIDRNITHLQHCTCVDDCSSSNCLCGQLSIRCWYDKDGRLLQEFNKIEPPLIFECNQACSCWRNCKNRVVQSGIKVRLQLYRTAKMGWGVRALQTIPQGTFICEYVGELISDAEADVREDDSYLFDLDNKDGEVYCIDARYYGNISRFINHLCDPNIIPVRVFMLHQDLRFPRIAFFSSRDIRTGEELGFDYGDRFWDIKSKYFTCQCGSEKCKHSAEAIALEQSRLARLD
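Quantitative HTS format: methyltransferase activity on a biotin-tagged H3K9 peptide is measured by AlphaScreen, using a rabbit anti-monomethyl-H3K9 antibody with streptavidin donor and anti-IgG acceptor beads. Final levels are 20 nM enzyme, 500 nM peptide, 20 uM SAM; 2 h RT.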
PLK1 PBD block = blocks phosphopeptide binding to human PLK1 polo-box domain | Plk1 PBD binding of FITC phosphopeptide, fluorescence polarization | 360,000 compounds, 2.8% hits | Potency, µM, most hits filed as inhibitors; also: series mostly up to about 57 µM; nearly all actives have a fitted effect of over 65% in size
Numbers stand for hits; n = inactive; u = inconclusive; x = not tested or not shown; [ ] = dose if it differs, or a comment. Compounds with a hit are over-represented: about 12% of the library has one in this group of screens. Unless noted, calls follow the shape of the dose curve; as a rule, active = well fitted curve in the direction sought with a large enough effect; inconclusive = small, poorly fitted or top-dose-only effect, or another doubt; inactive = no such curve, though single readings can be large; an effect the other way counts as inactive or inconclusive.

SMILES	PI5P4Ka inh	BAZ2B block	HP1b binding inh	JMJD2A Tudor inh	G9a block	PLK1 PBD block
c1ccc2c(CNc3ccc(CNc4ncn[nH]4)cc3)cccc2c1	n	44.7µM	u	56.2µM	u	n
O=C(c1ccco1)N1CCN(Cc2ccccc2F)CC1	n	u	u	28.2µM	28.2µM	n
Cc1cccc(N2C(=O)CC(N3CCN(c4ccc(Cl)cc4)CC3)C2=O)c1 (stereo not drawn)	n	n	n	n	n	n
COc1ccc(OC)c(C(c2c(C)[nH][nH]c2=O)c2c(C)[nH][nH]c2=O)c1	n	n	n	n	n[2.33 µM]	u
O=C(N(c1ccccn1)c1ccccn1)C12CC3CC(CC(C3)C1)C2	n	n	n	n	79.4µM	n
Cc1ccsc1C(=O)N1CCC1(C)C(=O)Nc1ccc2c(c1)OCCO2 (stereo not drawn)	n	x	x	x	x	n
CCOC(=O)c1cccc(NC(=O)c2cc3c(=O)n(Cc4cccnc4)ccc3nc2C)c1	x	n	n	n	n	x
Cc1ccc(C(=O)Nc2cccnc2)cc1S(=O)(=O)N1CCCCC1	n	n	u	n[11.4 µM]	n	17µM
CCOc1ccc(NC(=O)Cn2cc(C(=O)c3ccc(CC)cc3)c(=O)c3cc4c(cc32)OCO4)cc1	x	n	n	n	n	x
Cc1ccccc1OCCC(=O)Nc1cc(S(=O)(=O)N2CCCCC2)ccc1N1CCN(C)CC1	n	x	n	n	x	n
O=C(O)c1ccccc1NS(=O)(=O)c1cccc(-n2sc3ccccc3c2=O)c1	-96.7	3.98µM	n	1.41µM	1.26µM	3.36µM
Cc1cc(NS(C)(=O)=O)c(=O)n(Cc2cccc(C(F)(F)F)c2)c1	n	x	x	x	x	n
CCOc1ccc(NCc2nnc(SCc3ccc(Cl)cc3)n2-c2ccccc2)cc1	n	14µM	u	22µM	25µM	n
COc1ccc(NC(=O)CSc2nc(-c3ccccc3)cc(-c3cc(OC)c(OC)c(OC)c3)c2C#N)c(OC)c1	x	n	n	n	u	x
Cc1onc(-c2ccccc2)c1C(=O)NC(=S)NNC(=O)c1cc(-c2ccc(F)cc2)n[nH]1	u	n	n	n	50µM	n
COc1ccc(C)cc1NC(=O)C(OC(=O)CNC(=O)c1ccccc1)c1ccccc1 (stereo not drawn)	x	x	x	n	x	x
CC[C@@]1(C(=O)OC)N[C@H](CN(C)C(=O)Nc2ccc(C(F)(F)F)cc2)[C@@H]2C(=O)N(C)C(=O)[C@@H]21	n	x	n	n	x	n
C=CCN1CCN(c2nc3ccccc3nc2C#N)CC1	x	x	x	x	n	x
O=S(=O)(O)c1cccc2c(N=Nc3ccc(O)c4ncccc34)cccc12	-81	22µM	22µM	25µM	10µM	21µM
C=Cc1ccc(Cn2c(C(=O)O)c(CNCc3ccccc3)c3ccc(C)cc32)cc1	x	50.1µM	n	u	u	x
CCC(Sc1nc(-c2ccccc2)[nH]c1S(=O)(=O)c1ccc(C)cc1)C(=O)O (stereo not drawn)	x	n	n	n	13µM	x
CCCCCC(=O)Nc1ccc(C(=O)COC(=O)c2ccccn2)cc1	n	n	n	n	50µM	n
COc1ccccc1NC(=O)NCc1ccc(C)n1C	n	n	n	n	n[12.7 µM]	n
CCOCCC(=O)Nc1ccc2c(c1)c(=O)n(C)n2Cc1cccc(C(F)(F)F)c1	n	x	x	x	x	n
COc1ccc(CNCc2ccc(C(=O)O)s2)cc1	x	n	n	n	n	x
SMILES	PI5P4Ka inh	BAZ2B block	HP1b binding inh	JMJD2A Tudor inh	G9a block	PLK1 PBD block
O=C1CC(Cc2ccccc2)C(=O)N1Cc1ccco1 (stereo not drawn)	u	n	n	n	45µM	n
O=[N+]([O-])c1ccc(Sc2n[nH]c(-c3ccccc3)n2)nc1	n	n	n	56µM	u	n
CN(C)c1ccc(CNC(=O)CN2C(=O)CSc3ccc(S(=O)(=O)N4CCCC4)cc32)cc1	x	u	n	u	11µM	x
CCC1=NN2C(=N)/C(=C\c3cccn3-c3ccc(OC)cc3)C(=O)N=C2S1	n	32µM	n	79µM	u	u
Cc1nc(SC(C(N)=O)c2ccccc2)c(C#N)c(C)c1C (stereo not drawn)	n	n	n	n	n	n
CCN(CC)S(=O)(=O)c1cccc(C(=O)NCCCn2ccnc2)c1	n	n	n	n	56µM	n
Cn1c(=O)c(=O)n(C)c2cc(N3CCCC3)c(NS(=O)(=O)c3ccc(Cl)cc3)cc21	n	n	n	n	u	n
C[C@@H]1CC2C3CCC4=CC(=O)C=CC4(C)[C@@]3(F)[C@@H](O)CC2(C)[C@@]1(O)C(=O)CO (stereo partly drawn)	x	x	x	x	2.5µM	x
Cc1cc(C)nc(NCC(O)CNc2ccccc2C)n1 (stereo not drawn)	n	n	n	n	n	n
CC1=CC2=NC(=O)CC(C)(C(=O)N(CC(=O)NC3CCCC3)c3ccccc3C)N2C=C1 (stereo not drawn)	n	n	n	n[11.4 µM]	n[12.7 µM]	30µM
COc1ccc(-c2nc3c(=O)n(C)c(=O)nc-3n(C)n2)cc1	x	x	n	n	x	x
CC1(C(=O)NS(=O)(=O)C2CC2)CCCN(C(=O)c2ccc(F)cc2Cl)C1 (stereo not drawn)	n	x	x	x	x	n
CCOC(=O)c1c(N)sc2c1CCN(Cc1ccccc1)C2	x	x	x	x	10µM	x
CC(C)n1c(=O)c2ccccc2n1Cc1cn(C2CCCC2)nn1	n	x	x	x	x	n
O=C(NC(=S)Nc1nc(-c2ccc([N+](=O)[O-])cc2)cs1)c1ccco1	n	n	n	n	25.1µM	n
CCCCOc1ccc(-c2nc(=S)[nH][nH]2)cc1	x	n	n	n	1.3µM	n
CC(=O)c1cn(-c2ccc([N+](=O)[O-])cc2)c(=O)n(C)c1=O	n	x	n	n	x	n
NNC(=O)c1cn2ccccc2n1	n	17.8µM	n	20µM	3.16µM	n
Cc1ccc(OCC(=O)N/N=C/c2cccc3cccnc23)cc1	n	32µM	n	56µM	x	n
O=C(NC(=O)N1CCCCCC1)c1ccc(Cl)cc1	n	n	n	n	n	n
C=CCn1c(O)c(N=NC(=O)c2ccccc2NS(=O)(=O)c2cccs2)c2ccccc21	u	n	n	n	45µM	n
COc1cccc(/C=N/NC(=O)c2cnccn2)c1OC	n	n	n	20µM	n	n
CSc1ncc(C(=O)Nc2cc(C)ccc2C)c(C)n1	n	n	n	n	n	n
Cc1cccc(NC(=O)CCN2C(=O)c3ccccc3S2(=O)=O)c1C	n	n	n	n	x	n
O=[N+]([O-])c1ccc(NC(=S)NCCc2ccccc2)cc1	n	u	u	u	45µM	u
SMILES	PI5P4Ka inh	BAZ2B block	HP1b binding inh	JMJD2A Tudor inh	G9a block	PLK1 PBD block
Nc1cc2c(cc1C(=O)c1cccc(Br)c1)OCCO2	n	35µM	u	45µM	18µM	n
O=C(/C=C/c1ccco1)NCC(=O)N/N=C/c1ccc(Cl)cc1	n	n	n	n	n	n
CCC(C)NC(=O)CSc1nnc(-c2ccc(OC)c(OC)c2)c(-c2ccc(OC)c(OC)c2)n1 (stereo not drawn)	n	n	n	n	n[0.501 µM]	n
CCN1/C(=C2/OC(=S)N(C)C2=O)Sc2ccccc21	n	n	n	n	u	n
CCCCn1cnc2c1c(=O)[nH]c(=O)n2CCCC	n	n	n	n[11.4 µM]	n	12µM
CCOc1ccc(NC(=O)CN(C)C(=O)c2ccc3nc(CC)c(CC)nc3c2)cc1OCC	n	n	n	n	50µM	n
CCN1CCN(c2cc(C)c3cc(NC(=O)c4ccc5c(c4)OCO5)ccc3n2)CC1	n	n	n	n	n	n
O=C(Nc1ccc(S(=O)(=O)NCc2ccco2)cc1)c1cccc(F)c1	n	n	n	n	56µM	n
